p53ts 32C kill: cytotoxicity in p53ts cells at permissive temperature; H1299-p53A138V at 32C, ATP luminescence viability, 24 h; Potency, µM (series often up to 46.1 µM), without a hit: top-dose activity change, negative = cytotoxicity, actives largely listed as cytotoxic; hit rate 0.93% among 130,000;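 note: 0% = DMSO and -100% = full killing by reference compound; nearly all actives have a fitted effect of over 55% in size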
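Cells: H1299 p53ts (A138V), 600/well, pre-incubated 16–30 h at 37C. Cpd up to 46 uM, 24 h, 32C. Readout: ATPlite luminescence, 20 min RT. Normalization: DMSO vs tamoxifen 100 uM. AC50 by Hill equation.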
p53ts 39C tox: cytotoxicity in p53ts cells at nonpermissive temperature; H1299-p53A138V viability at 39C, ATP luminescence, 24 h; Potency, µM (titrated, usually from 46.1 µM), for inactives: at the highest dose activity change, negative = cell killing, hits mostly cytotoxic; hit rate 1.5% among 130,000; note: nearly all actives have a fitted effect of over 55% in size
Luciferase inh: inhibitors of firefly luciferase; purified firefly luciferase, luminescence, 8 min; Potency, µM (top dose mostly 57.1 µM), for inactives: at the top dose activity change, negative = inhibition, usual class: inhibitors; hit rate 2.2% among 72,000; note: nearly all actives have a fitted effect of over 40% in size
Target sequence (P08659 whole entry, looked up): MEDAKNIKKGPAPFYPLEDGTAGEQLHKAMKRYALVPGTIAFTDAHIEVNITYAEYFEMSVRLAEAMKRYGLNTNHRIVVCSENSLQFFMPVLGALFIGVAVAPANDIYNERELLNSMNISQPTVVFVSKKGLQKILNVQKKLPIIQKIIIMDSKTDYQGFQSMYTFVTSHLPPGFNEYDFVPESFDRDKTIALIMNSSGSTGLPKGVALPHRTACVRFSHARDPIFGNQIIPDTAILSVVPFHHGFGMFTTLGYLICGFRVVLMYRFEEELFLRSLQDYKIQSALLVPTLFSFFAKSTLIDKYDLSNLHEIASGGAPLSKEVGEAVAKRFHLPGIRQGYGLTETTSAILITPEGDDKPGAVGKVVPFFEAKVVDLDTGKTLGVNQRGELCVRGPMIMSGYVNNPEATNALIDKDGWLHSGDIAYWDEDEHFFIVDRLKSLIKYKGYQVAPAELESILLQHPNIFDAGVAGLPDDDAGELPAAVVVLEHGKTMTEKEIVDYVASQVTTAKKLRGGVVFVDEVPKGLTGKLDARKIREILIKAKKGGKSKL
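Here, luciferase activity is measured as luminescence following an 8 min room-temperature reaction at 10 uM ATP, pH 7.2. Every library sample is titrated.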
* = called active by the depositor; ? = inconclusive; / = no result given; [ ] = dose if it differs, or a comment. Rows were chosen to be rich in hits. Some 2.6% of all compounds tested hit in one or more screens of this group. Calls come from the whole dose curve; as a rule, active = well fitted curve in the direction sought with a large enough effect; inconclusive = small, poorly fitted or top-dose-only effect, or another doubt; inactive = no such curve, though single readings can be large; an effect the other way counts as inactive or inconclusive. Unless noted, % is set by controls: 0 for no effect and ±100 for the full control effect; potency is the fitted concentration of half-maximal effect.

SMILES	p53ts 32C kill	p53ts 39C tox	Luciferase inh
Cc1ccc(CSc2nc3cccnc3n2Cc2ccc(C(=O)NCCc3cccs3)cc2)cc1	5µM*	/	/
O=C(Cn1ccc2ccccc2c1=O)N1CCN(Cc2ccc3c(c2)OCO3)CC1	-3%	-14%	0%
CN1CCN(C(=O)c2ccc(-n3c(=O)c(=O)[nH]c4ccccc43)cc2)CC1	2%	-9%	/
O=C(CCS(=O)(=O)c1nc(-c2ccc3c(c2)OCO3)cc(C(F)(F)F)n1)Nc1ccc(Br)cc1	?	3.2µM*	/
CC1=C(C(=O)Nc2ccccc2C)C(c2ccc[nH]2)n2ncnc2N1 (centres undefined)	-3%	-13%	/
CCCCNC(=O)CSc1nnc(C)c2c(C)n(-c3ccccc3)nc12	7%	16µM*	/
CCCn1cc(C(CC(=O)O)C(=O)O)c2ccccc21 (centres undefined)	15%	10%	1%
CCn1c(CN2CCCCCC2=O)nnc1SCc1cnc(-c2ccccc2)s1	2%	-4%	-2%
NC(=O)CSc1nc2c(oc3ccccc32)c(=O)n1-c1ccccc1F	7%	-19%	/
CC(C)(C)c1ccc(-c2nc(SCCCOc3ccccc3)n3[nH]c(=O)cc3n2)cc1	7%	20µM*	/
CCc1nnc(NC(=O)c2ccc(OC)cc2OC)s1	16µM*	?	7.9µM*
CCCCc1ccc(-c2nc(-c3ccncc3)no2)cc1	-16%	-10%	-14%
Fc1ccc(-n2ncc3c(N4CCC(Cc5ccccc5)CC4)ncnc32)cc1	0%	-19%	/
COc1cc(C(=O)Nc2ccc3c(c2)OCCO3)ccc1OC(C)C	?	?	13µM*
COc1ccccc1C(=O)Nc1ccc(N2CCN(S(C)(=O)=O)CC2)cc1	-25%	?	-23%
Cc1ccc(NC(=O)CCSc2nc(-c3ccc4c(c3)OCO4)cc(C(F)(F)F)n2)cc1	-7%	8%	/
Cn1c(=O)n(CCOc2ccccc2Cl)c2ccccc21	-1%	-13%	0%
COc1ccccc1-c1cncnc1N1CCN(C)CC1	7%	-2%	-6%[2.29 µM]
COc1ccc(Nc2ncnc3c2nc2n3CCCC2)cc1Cl	-26%	/	/
COCc1cc(=O)n2c(-c3ccccc3OC)n[nH]c2n1	-14%	4%	-7%
CCCc1nn2c(=O)cc(COC(=O)c3cccc(NC(=O)c4ccc(OCC)cc4)c3)nc2s1	-12%	-16%	/
COc1ccc2c(c1OC)C(=O)N1c3ccccc3SC21 (centres undefined)	/	/	5µM*
NNc1nncc2ccccc12	7.9µM*	10µM*	4µM*
CCOc1ccc(/C=C/c2nc(C#N)c(N3CCN(CC)CC3)o2)cc1	16%	-29%	/
CN(C)CCNC(=O)c1ccc(Cc2nc3ccccc3[nH]2)cc1	-1%	-6%	/
SMILES	p53ts 32C kill	p53ts 39C tox	Luciferase inh
Cc1ccc2c(CC(=O)N3CCN(c4cccc(Cl)c4)CC3)coc2c1	-1%	-12%	/
O=C(Cn1ncc2c3ccccc3n(Cc3ccccc3)c2c1=O)NCCc1ccc(Cl)cc1	-11%	13µM*	/
CC(C)C(O)(C(C)C)C(C)C	1%[9.22 µM]	8%[9.22 µM]	3%[11.4 µM]
CCN(CC)CCOC(=O)c1ccc(NC(=O)COc2cc(=O)n(CC)c3ccccc23)cc1	-10%	-18%	2%
CCOC(=O)c1sc(NC(=O)c2ccc(CC)s2)nc1C	8%	19%	0%
Cc1ccc2nc(Nc3ncc4c(n3)CCCC4=O)nc(C)c2c1	12%	4%	4%
Cc1cc2nc(SCCN3CCCC3)[nH]c2cc1C	4%	-2%	-9%
Cc1ccc(-n2ncc3c(NCCC4=CCCCC4)ncnc32)cc1	4%	-13%	/
Oc1ccccc1-c1nnc(COc2ccc(Cl)cc2Cl)o1	-11%	-26%	13µM*
CC(Cc1ccc(O)c(O)c1)C(C)Cc1ccc(O)c(O)c1 (centres undefined)	13%	?	-4%[25.5 µM]
Cc1ccc(S(=O)(=O)N[C@@H](Cc2ccccc2)C(=O)CCl)cc1	6.3µM*	3.2µM*	-5%
CN(C)c1ccc2nc3ccc(=[N+](C)C)cc-3sc2c1	-5%[1.84 µM]	3.2µM*	/
Cn1cc(C(=O)N2CCN(c3cccc(C(F)(F)F)c3)CC2)c2c3ccccc3n(C)c2c1=O	-5%	13µM*	/
Cc1ccc(NC(=O)CSc2ncc(-c3ccccc3)[nH]2)cc1	8%	-23%	/
CCc1ccc(CN(Cc2ccco2)C(=O)COc2ccc(Cl)cc2C)cc1	-1%	-18%	/
c1ccc(-c2ccccc2-c2nc(-c3ccncc3)no2)cc1	5%	15%	1%
COc1ccc(CNC(=O)Cn2nc(N3CCN(c4ccccc4)CC3)ccc2=O)c(OC)c1	-1%	-14%	/
CCN1C=CC(=C2C(=O)c3ccccc3C2=O)C=C1	0.25µM*	0.25µM*	0.32µM*
COc1ccc(N2Cc3cccc(C(=O)Nc4ccc(C)cc4)c3C2=O)cc1	7%	-8%	/
Cc1ccc(Cl)cc1NC(=O)Cn1nnc2sc3c(c2c1=O)CCC(C(C)(C)C)C3 (centres undefined)	4%	-19%	/
CN(C(=O)Cn1c(=O)n(CCC(=O)NCc2ccc3c(c2)OCO3)c(=O)c2sccc21)c1ccccc1	7%	18%	/
Cc1ccc2nc(-c3cccnc3)c(Nc3ccc(C(C)C)cc3)n2c1	3%	-13%	/
Cn1cnc2c(=O)oc3ccc(S(=O)(=O)Nc4ccc(F)cc4)cc3c21	-15%	13µM*	/
CCCN(CCC)CC(O)Cn1cc(/C=C/C(=O)c2ccc(C)cc2)c2ccccc21 (centres undefined)	?	13µM*	/
c1cc(-c2nc3ccccc3o2)nc(-c2nc3ccccc3o2)c1	-3%	3%	2%
SMILES	p53ts 32C kill	p53ts 39C tox	Luciferase inh
Cc1ccc(-c2nc(-c3nccc4ccccc34)oc2-c2ccccc2)cc1	-1%[9.22 µM]	4%[9.22 µM]	3.2µM*
COC(=O)CC(=O)CSc1nc2c(cc1C#N)CCCCC2	?	?	13µM*
COc1ccc(NS(=O)(=O)c2ccc3[nH]c4c(c3c2)CCCC4)cc1Cl	6%	/	/
N#Cc1cc(-c2ccccc2)oc1NC(=O)c1ccco1	-26%	-24%	25µM*
COc1ccc(CCNC(=O)c2ccc3c(c2)CCN3S(=O)(=O)c2ccc(C)cc2)cc1	5%	-28%	/
Cc1ccc(-n2c(=O)c3c(c4cc(C)ccc4n3C)n(CC(=O)Nc3c(C)cccc3C)c2=O)cc1	1%	8%	/
CCOc1ccc(C(=O)Nc2ccc3oc(-c4cccc5ccccc45)nc3c2)cc1	-23%	10µM*	/
O=C1CC(c2ccc(Cl)cc2)N=C(NC(=O)c2ccccc2)N1 (centres undefined)	4%	-10%	/
N#CCSc1nc2c(cc1C#N)CCCC2	-2%	-15%	-3%
COc1ccccc1NC(=O)Nc1ccc2c(c1)OCCO2	10µM*	13µM*	13µM*
CCn1c(=N)n(CC(O)COc2ccccc2)c2ccccc21 (centres undefined)	-7%	6%	/

Screening results deposited in PubChem by National Center for Advancing Translational Sciences (NCATS).
